HT1080NT lethal: kills 2HG-producing HT-1080-NT fibrosarcoma cells. HT-1080-NT fibrosarcoma viability, CellTiter-Glo ATP luminescence, 48 h. Potency, µM (doses to about 46.1 µM), usual class: cytotoxic. 360,000 tested, 1.6% active. AID 686970;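 further: NT is the 2HG producing partner of a matched IDH1 knockdown line; nearly all actives have a fitted effect of over 55% in size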
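Fibrosarcoma NT cells, 750 per well in 5% FBS RPMI, were exposed to compound for 48 hours. Viability: CellTiter-Glo luminescence.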
KB-V1 cytotox: kills drug-selected multidrug resistant KB-V1 cells. KB-V1 MDR cells viability, CellTiter-Glo, 72 h. Potency, µM (doses to about 46.1 µM), actives largely listed as cytotoxic. 400,000 tested, 3.4% active. AID 1347076; further: nearly all actives have a fitted effect of over 60% in size
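Cells of the MDR subline KB-V1 are plated, dosed with compound at multiple concentrations, and incubated 72 h at 37 degrees C; CellTiter-Glo is then added and luminescence read after 10 min.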
HT1080 IDH1KD tx: toxicity to HT-1080 IDH1 knockdown cells (counter line); HT-1080 IDH1 knockdown viability, ATP luminescence, 48 h; Potency, µM (highest dose often 46.1 µM), most hits filed as cytotoxic; 360,000 tested, 2% active
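Luminescent ATP read-out (CellTiter-Glo, 10 min at room temperature) after 48 h compound exposure at 37 °C gave viability of IDH1-knockdown HT-1080 cells. Activity was normalised to DMSO and cell-free wells, then fitted as concentration-response curves.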
IL-1B inflam inh: inhibitors of inflammasome signaling (IL-1 beta secretion); activity change, % at 57.5 µM; 360,000 tested, 4.7% active; THP-1 LPS/ATP IL-1B secretion, AlphaLISA, 16 h; hits give low values; in the data active means activity change below about -50%; inconclusive means mostly about -30% to -49%
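THP-1 cells pretreated 1 hr with compounds (up to 57.5 uM final), then stimulated with LPS (250 ng/mL final) plus ATP (1.25 mM final); secreted IL-1B measured by AlphaLISA after 16 hr, decreased signal indicating inhibition.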
KB-3-1 tox: KB-3-1 parental cell cytotoxicity. KB-3-1 viability, CellTiter-Glo ATP luminescence, 72 h. Potency, µM (series often up to 46.1 µM), hits mostly cytotoxic. 400,000 tested, 1.4% active. AID 1347075; further: nearly all actives have a fitted effect of over 60% in size
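KB-3-1 parental drug-naive adenocarcinoma cells in DMEM/10% FBS, incubated 72 h at 37 C with pin-transferred compounds across a concentration series. Viability by CellTiter-Glo luminescence; concentration-response curves fitted after normalization.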
Numbers stand for hits; - = inactive; ? = inconclusive; . = no result shown; [ ] = another dose, or the depositor's remark. Shown are actives, neighbours in structure and some others; about 8.8% of the full set was active somewhere. Unless noted, the call rests on the fitted dose curve; in most records, active means well fitted curve in the direction sought with a large enough effect; inconclusive means small, poorly fitted or top-dose-only effect, or another doubt; inactive means no such curve, though single readings can be large; an effect the other way counts as inactive or inconclusive.

SMILES	HT1080NT lethal	KB-V1 cytotox	HT1080 IDH1KD tx	IL-1B inflam inh	KB-3-1 tox
COc1ccc2c(c1)c(C(=O)N/N=C/c1ccc(O)c(O)c1)c(C)n2C	-	-	-	-	-
CC(=O)Nc1cccc(Oc2nc(NCCN(C)C)nc3ccsc23)c1	-	-	-	-	-
COc1cc(C(=O)Nc2ccc3oc(-c4ccccc4)nc3c2)cc(OC)c1OC	.	8.2µM	.	.	-
CC1(C)CC(=O)C=C(c2ccc(-c3ccccc3)cc2)C1=O	-	-	-	-	-
CC12CCC3c4ccc(O)cc4CCC3C1CCC2=O (stereo not drawn)	-	?	-	-	-
NS(=O)(=O)c1ccc(CCNCc2ccccc2OCc2ccc(Cl)cc2)cc1	23µM	-	15µM	-81	?
COc1ccccc1NC(=O)Nc1nc(C(N)Cc2ccccc2)cs1 (stereo not drawn)	23.1µM	-	?	?	-
CCOc1ccc(CNC(=O)CCCn2nc(C)c3sc4ccccc4c3c2=O)cc1	.	-	.	.	-
CCCCNc1nc(-c2ccccc2)c(C(=O)OCC)cc1C#N	?	18µM	?	-	?
CNC(=O)c1c(NC(=O)c2ccc(S(=O)(=O)N3CCCCC3)cc2)sc2c1CCN(C(C)C)C2	-	-	-	-	-
CCOc1ccccc1NC(=O)c1cc(S(=O)(=O)N2CCOCC2)ccc1C	-	?	-	-	-
Cc1ccc(-c2c[n+](CC(=O)Nc3nc(-c4ccc(F)cc4)cs3)c3n2CCC3)cc1	20.6µM	-	23.1µM	-99.6	-
COc1ccc(CNCc2ccncc2)c(OC)c1	-	-	-	-	-
O=C(NCc1csc2ccccc12)Nc1cc(Cl)cc(Cl)c1	-	-	-	-	?
CS(=O)(=O)c1ccc(CNC(=O)C2(C(F)(F)F)CC(CCCO)CCCO2)cc1 (stereo not drawn)	1.6µM	?	5.8µM	-	5.8µM
Cc1ccc(-c2c[n+](CC(=O)OCc3ccccc3)c3n2CCC3)cc1	-	-	-	-	-
CCN1CCN(Cc2c(O)ccc3oc(C)c(C(=O)Nc4ccc(OC)c(Cl)c4)c23)CC1	.	-	.	.	-
Cc1ccc(S(=O)(=O)Nc2ccccc2C(=O)N2CCCCC2)cc1	-	-	-	-	-
Cc1ccc(N2C(N)=C(C#N)C(c3ccsc3)C3=C2CC(C)(C)CC3=O)cc1 (stereo not drawn)	-	-	-	-55.0	?
COC(=O)Cc1c(C)[nH]n(-c2cc(Cl)cc(Cl)c2)c1=O	?	-	?	-65.3	-
O=C(/C=C/c1ccc(O)cc1)c1ccc(NC2=C(N3CCCCC3)C(=O)c3ccccc3C2=O)cc1	-	?	?	?	2.1µM
CC(C)(C)c1cc[n+](C2=C([O-])c3ccccc3C(=O)/C2=N\S(=O)(=O)c2ccccc2)cc1	?	-	21µM	.	-
CN(C)C(CNC(=O)c1cc(S(=O)(=O)N2CCOCC2)ccc1F)c1cccs1 (stereo not drawn)	-	-	-	-	-
CCOC(=O)COc1cccc2c(=O)n(CC(=O)N3CCC(C)CC3)ccc12	-	-	-	-	-
CCCCCCCN(c1ccccc1)[C@@H]1C[C@H]2CCCC(=O)N3CC[C@@H](C1)[C@@H]23	-	?	-	-108.3	?
SMILES	HT1080NT lethal	KB-V1 cytotox	HT1080 IDH1KD tx	IL-1B inflam inh	KB-3-1 tox
O=C1CCc2cc([S+](=O)([O-])Nc3ccc(N[S+](=O)([O-])c4ccc5c(c4)CCC(=O)N5)cc3)ccc2N1	.	-	.	.	-
COc1cc(C2SC[C@H]3C(=O)N(c4ccccc4)C(=O)N23)cc(OC)c1OC (stereo partly drawn)	.	-	.	.	-
O=c1[nH][nH]c2c1[C@H](C1CCCC1)O[C@H](CCc1ccccc1)C2	-	-	-	?	-
CC(C)N1CCc2c(sc(NC(=O)Cc3ccccc3)c2C(N)=O)C1	-	-	-	?	-
Cc1ccc2nc(-c3ccc(NC(=O)C4CCCO4)cc3)[nH]c2c1 (stereo not drawn)	-	9.2µM	-	-	-
O=C1CCC(=O)O1	-	-	-	-53.5	?
CN(CCOc1ccc(Cl)c(Cl)c1)Cc1ccccc1	-	-	-	-	?
COCCCNc1oc(-c2cccs2)nc1S(=O)(=O)c1ccc(C)cc1	-	15µM	-	-	-
CCN(CC)c1ccc(C(=S)NC2CCCCC2)cc1	-	?	-	-62.9	?
COc1ccccc1N1CCN(S(=O)(=O)c2cccc(F)c2)CC1	-	?	-	-	-
COc1ccc(CC(N)c2csc(Nc3cc(NCc4ccco4)ncn3)n2)cc1 (stereo not drawn)	?	-	?	-51.1	-
C[C@@H]1CC=C[C@H]2[C@H]1C(=O)N(Cc1ccccc1)[C@H]2c1ccc(F)c(/C=C/c2ccccc2)c1	?	-	?	-	?
N#CC(C#N)=c1ccc2c(c1)NC1(CCCCC1)N=2	?	?	23µM	-104	?
Cn1cnc([N+](=O)[O-])c1NCc1ccccc1	-	-	-	-	-
COCCNc1nc(Nc2ccc(Cl)cc2F)c2sccc2n1	-	?	-	-	-
C=CC[C@H](CC(=O)N(CCO)Cc1ccccc1)C(=O)NC[C@@H](OC(=O)[C@@H](CC=C)Cc1ccc(F)cc1)c1ccccc1	?	?	?	-69	-
